# Assay: reversal of MRP1-mediated doxorubicin resistance, pilot screen, H69AR cells, doxorubicin co-treatment (AID 601)
# Details: H69AR cells, CellTiter-Glo, 72 h; compound alone cytotoxicity; at 10 µM
row,SMILES,viability [%]
1,O=C(NCCN1CCCCCC1)c1ccc(CS(=O)(=O)c2ccc(Br)cc2)o1,91
2,Cc1ccc(S(=O)(=O)NCCOC(=O)Nc2sc(=S)n(C)c2C)cc1,101
3,COc1ccccc1CC(=O)Nc1ccc(OC)c(OC)c1,89.6
4,CCN(CC)C(=O)C1CCCc2c1[nH]c1ccc(Cl)cc21 (stereo not drawn),76.6
5,CCOC(=O)N1CCC(NC(=O)C2CCCN(C(=O)c3cc4sccc4n3C)C2)CC1 (stereo not drawn),94.8
6,CCOC(=O)c1[nH]c(C)c(C(=O)Nc2ccc(Cl)cc2)c1C,85.9
7,O=C(NC(=O)c1cccc(F)c1)OC[C@@H]1CCCN2CCCC[C@H]12,96.5
8,COc1ccccc1-n1c(=O)[nH]c2c(C(N)=O)nc(-c3cccnc3)nc21,69.9
9,CC1(C)CC(=O)c2cnc(NC(=O)Cc3ccc(Cl)cc3)nc2C1,100
10,CC(C)(NC(=O)N1CCCC1)c1cccc(C(C)(C)NC(=O)N2CCCC2)c1,95.5
11,COc1ccc(NC(=O)C2CCCN(S(=O)(=O)c3cccc4cccnc34)C2)cc1OC (stereo not drawn),67.5
12,CCOc1ccc(CCN2C(=O)C3C4C=CC(C4)C3C2=O)cc1OCC (stereo not drawn),87.9
13,COc1ccc(S(=O)(=O)N2CCN(c3ccc(C)cc3C)CC2)cc1OC,97.2
14,O=C(C1CCN(c2nnc(-n3cccc3)s2)CC1)N1CCc2ccccc2C1,77.9
15,CCOc1cc(C2C3=C(CCCC3=O)N(C)C3=C2C(=O)CCC3)cc(Cl)c1O,104
16,O=C(OCN1C(=O)c2ccccc2C1=O)C1CCCCC1,87.6
17,Cc1ccc2cccc(SCC(=O)N3CCOCC3)c2n1,90.7
18,c1ccn2c(SCc3ccc4c(c3)OCCO4)nnc2c1,92.1

# Source: PubChem BioAssay
